The panel holds about 83,000 compounds, 20% with a hit somewhere; the sample as a whole holds those more often.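 Percent growth is the endpoint: 0 to 100 indicates growth inhibition (40 means 60% inhibition), 0 means no net growth, and negative values indicate cell death.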 Active and inactive are the calls of the source. The calls were made as follows: active = growth percent below 10; inactive = the rest.
Legend:
Assay in all cases: NCI-60 one-dose screen, 48 h (100 = growth as untreated, 0 = no growth, -100 = all killed)
DU-145 prostate = conditions: 10 µM unless noted
MALME-3M melanoma = conditions: 10 µM unless noted
MDA-MB-231 breast = conditions: 10 µM unless noted
RXF 393 renal = conditions: 10 µM unless noted
SF-268 CNS = conditions: 10 µM unless noted
SF-295 CNS = conditions: 10 µM unless noted
SF-539 CNS = conditions: 10 µM unless noted
M14 melanoma = conditions: 10 µM unless noted
HCT-15 colon = conditions: 10 µM unless noted
HT29 colon = conditions: 10 µM unless noted
SNB-75 CNS = conditions: 10 µM unless noted
SNB-19 CNS = conditions: 10 µM unless noted
U251 CNS = conditions: 10 µM unless noted
PC-3 prostate = conditions: 10 µM unless noted
SK-MEL-5 melanoma = conditions: 10 µM unless noted
UACC-62 melanoma = conditions: 10 µM unless noted
LOX IMVI melanoma = conditions: 10 µM unless noted
SK-MEL-28 melanoma = conditions: 10 µM unless noted
UACC-257 melanoma = conditions: 10 µM

Measured: growth

O=c1cc(-c2ccccc2)nc2sc(-c3c[nH]c4ccc(F)cc34)nn12
active: SNB-75 CNS -37.9%
inactive: DU-145 prostate 63.3% | MALME-3M melanoma 21.9% | MDA-MB-231 breast 51.8% | RXF 393 renal 40.5% | SF-268 CNS 82.9% | SF-295 CNS 82.9% | SF-539 CNS 68% | M14 melanoma 63.5% | HCT-15 colon 67.8% | HT29 colon 73.2% | SNB-19 CNS 77.5% | U251 CNS 57.9% | PC-3 prostate 64.9% | SK-MEL-5 melanoma 69.8% | UACC-62 melanoma 68.1% | LOX IMVI melanoma 72% | SK-MEL-28 melanoma 67.7%

C=C1C(=O)O[C@@H]2C[C@@H](C)[C@H](OC)CC(=O)[C@](C)(OC(C)=O)C[C@H](OC(=O)/C(C)=C\C)[C@@H]12
inactive: DU-145 prostate 78.3% | MALME-3M melanoma 40.2% | MDA-MB-231 breast 36.7% | RXF 393 renal 58.7% | SF-268 CNS 93.1% | SF-295 CNS 91.6% | SF-539 CNS 71.4% | UACC-257 melanoma 77.1% | M14 melanoma 88.8% | HCT-15 colon 58.9% | HT29 colon 59.5% | SNB-75 CNS 78.7% | SNB-19 CNS 99.1% | U251 CNS 91.5% | PC-3 prostate 83.6% | LOX IMVI melanoma 84.4%

COc1ccc2c(C3=C(c4cn(C)c5ccccc45)C(=O)NC3=O)coc2c1
active: RXF 393 renal -10.2% | SF-539 CNS 1.16% | HT29 colon 6.25%
inactive: DU-145 prostate 31.1% | MALME-3M melanoma 97.1% | MDA-MB-231 breast 30.4% | SF-268 CNS 67.6% | SF-295 CNS 36.3% | M14 melanoma 36.9% | HCT-15 colon 20% | SNB-75 CNS 17.6% | SNB-19 CNS 37.9% | U251 CNS 15.8% | PC-3 prostate 21.9% | SK-MEL-5 melanoma 42.4% | UACC-62 melanoma 29.5% | LOX IMVI melanoma 34.8% | SK-MEL-28 melanoma 65.2%

COc1cc2c3c(n(CCCN4CCCCC4)c(=O)c2cc1OC)-c1cc2c(cc1C3=O)OCO2
inactive: UACC-62 melanoma 59.2%
active: DU-145 prostate -92.2% | MALME-3M melanoma -78.5% | MDA-MB-231 breast -77.1% | RXF 393 renal -73.9% | SF-268 CNS -55.5% | SF-295 CNS -75.6% | SF-539 CNS -89.3% | M14 melanoma -89.5% | HCT-15 colon -84.2% | HT29 colon -96.9% | SNB-75 CNS -85.3% | SNB-19 CNS -72.3% | U251 CNS -92.5% | PC-3 prostate -87% | LOX IMVI melanoma -74% | SK-MEL-28 melanoma -79.4%

c1cncc(-c2cn3nc(-c4c[nH]c5ccccc45)sc3n2)c1
inactive: DU-145 prostate 73% | MALME-3M melanoma 38.3% | MDA-MB-231 breast 52.5% | RXF 393 renal 52.1% | SF-268 CNS 83.4% | SF-295 CNS 74.7% | SF-539 CNS 42.2% | M14 melanoma 37% | HCT-15 colon 27.7% | HT29 colon 21.6% | SNB-75 CNS 51.8% | SNB-19 CNS 61.1% | U251 CNS 69.9% | PC-3 prostate 48.7% | SK-MEL-5 melanoma 23.4% | UACC-62 melanoma 55.3% | LOX IMVI melanoma 46.7% | SK-MEL-28 melanoma 55.5%

CNC(=O)c1cc(Oc2ccc3nc(NC(=O)c4cccc(C(F)(F)F)c4)sc3c2)ccn1
inactive: DU-145 prostate 101% | MALME-3M melanoma 97.2% | MDA-MB-231 breast 104% | RXF 393 renal 106% | SF-268 CNS 98% | SF-295 CNS 92.6% | SF-539 CNS 99.4% | UACC-257 melanoma 104% | M14 melanoma 96.6% | HT29 colon 106% | SNB-75 CNS 90.7% | SNB-19 CNS 93.3% | U251 CNS 104% | PC-3 prostate 102% | SK-MEL-5 melanoma 101% | UACC-62 melanoma 85% | LOX IMVI melanoma 99.3% | SK-MEL-28 melanoma 89.8%

CCOC(=O)CC(=O)CSC1=NC2C(NN1)N(C)C(=O)N2C (stereo not given)
inactive: DU-145 prostate 90.2% | MALME-3M melanoma 61.6% | MDA-MB-231 breast 75.3% | RXF 393 renal 105% | SF-268 CNS 99.4% | SF-295 CNS 102% | SF-539 CNS 91.5% | M14 melanoma 81.3% | HCT-15 colon 63% | HT29 colon 62.9% | SNB-75 CNS 99% | SNB-19 CNS 97.4% | U251 CNS 98.6% | PC-3 prostate 89.4% | SK-MEL-5 melanoma 99.6% | UACC-62 melanoma 89.4% | LOX IMVI melanoma 92.9% | SK-MEL-28 melanoma 89.3%

COc1cc2c3c(n(CCCNC4CCC4)c(=O)c2cc1OC)-c1cc2c(cc1C3=O)OCO2
active: DU-145 prostate -73.5% | MALME-3M melanoma -46.2% | MDA-MB-231 breast -65.1% | RXF 393 renal -74% | SF-539 CNS -83.5% | M14 melanoma -78% | HCT-15 colon -53% | HT29 colon -64.1% | SNB-75 CNS -67% | SNB-19 CNS -25.2% | U251 CNS -88.9% | PC-3 prostate -78.7% | LOX IMVI melanoma -72.8%
inactive: SF-268 CNS 45.6% | SF-295 CNS 20.4% | UACC-62 melanoma 59.1% | SK-MEL-28 melanoma 86.7%

COc1ccc([C@@H]2[C@@H](O)C(=O)N2c2cc(OC)c(OC)c(OC)c2)cc1Cl
inactive: DU-145 prostate 15.2% | MALME-3M melanoma 64.3% | MDA-MB-231 breast 26% | RXF 393 renal 26% | SF-268 CNS 44% | M14 melanoma 13.4% | HCT-15 colon 10.5% | HT29 colon 12.8% | SNB-75 CNS 53.4% | SNB-19 CNS 30% | PC-3 prostate 17.5% | UACC-62 melanoma 26.1% | LOX IMVI melanoma 18.5% | SK-MEL-28 melanoma 64.2%
active: SF-295 CNS 9.68% | SF-539 CNS -12.4% | U251 CNS 1.75%

COc1cc2c3c(n(CCCN4CCCC4)c(=O)c2cc1OC)-c1cc2c(cc1C3=O)OCO2
inactive: SF-295 CNS 35.1% | SK-MEL-5 melanoma 87.5% | UACC-62 melanoma 73.9%
active: DU-145 prostate -71.1% | MALME-3M melanoma -76.5% | MDA-MB-231 breast -76.1% | RXF 393 renal -75.9% | SF-268 CNS -49.1% | SF-539 CNS -83.2% | M14 melanoma -86.3% | HCT-15 colon -61.7% | HT29 colon -76% | SNB-75 CNS -74.6% | SNB-19 CNS -48.9% | U251 CNS -96.2% | PC-3 prostate -64.5% | LOX IMVI melanoma -80.1% | SK-MEL-28 melanoma -74.1%

Source: PubChem BioAssay (NCI)
